Assay in all cases: DAPPL (digital affinity profiling via proximity ligation, sequencing); 10 mM Tris-HCl pH 7.5, 50 mM NaCl, 1 mM DTT, 4% glycerol, room temperature, 30 min; GST-TFs on glutathione beads, 16-mer random dsDNA library, 0.1% formaldehyde crosslink after washing; high values mean tight binding
Holding throughout (conditions): protein: recombinant; tags: N-terminal GST; dsDNA, one strand shown

The target in assay [1] is T1, ELK1 (Homo sapiens, UniProt P19419 1-428).
T1 sequence: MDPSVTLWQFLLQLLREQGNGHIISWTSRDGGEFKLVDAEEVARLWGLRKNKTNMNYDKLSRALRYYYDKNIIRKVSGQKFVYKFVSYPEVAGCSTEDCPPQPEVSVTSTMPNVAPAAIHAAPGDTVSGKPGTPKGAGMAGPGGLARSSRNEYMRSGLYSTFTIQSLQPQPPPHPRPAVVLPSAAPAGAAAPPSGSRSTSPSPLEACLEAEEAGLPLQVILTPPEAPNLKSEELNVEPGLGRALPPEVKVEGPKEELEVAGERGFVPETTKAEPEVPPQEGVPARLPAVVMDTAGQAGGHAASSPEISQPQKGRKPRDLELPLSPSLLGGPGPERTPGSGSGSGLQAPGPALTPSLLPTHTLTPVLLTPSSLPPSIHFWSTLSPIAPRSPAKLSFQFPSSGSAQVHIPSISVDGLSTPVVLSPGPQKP
In outline:
(§1)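 Sequencing on an Illumina NextSeq500 followed washing, crosslinking with 0.1% formaldehyde, proximity ligation (BsaI/T4 ligase, 1 h, 37 °C) and PCR amplification of pools that had been incubated for 30 min at room temperature with 200 nmole of a random double-stranded 16-mer DNA library in Tris/NaCl/DTT/glycerol buffer. Each pool held DNA-barcoded human transcription factors, expressed in yeast as GST fusions and captured on glutathione beads, plus a tag-only sample. Binding signal is a hexamer's read frequency for a factor divided by its frequency in the tag-only sample.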

Assay [2] addresses T2, GABPA (Homo sapiens, UniProt Q06546 1-454).
T2 sequence: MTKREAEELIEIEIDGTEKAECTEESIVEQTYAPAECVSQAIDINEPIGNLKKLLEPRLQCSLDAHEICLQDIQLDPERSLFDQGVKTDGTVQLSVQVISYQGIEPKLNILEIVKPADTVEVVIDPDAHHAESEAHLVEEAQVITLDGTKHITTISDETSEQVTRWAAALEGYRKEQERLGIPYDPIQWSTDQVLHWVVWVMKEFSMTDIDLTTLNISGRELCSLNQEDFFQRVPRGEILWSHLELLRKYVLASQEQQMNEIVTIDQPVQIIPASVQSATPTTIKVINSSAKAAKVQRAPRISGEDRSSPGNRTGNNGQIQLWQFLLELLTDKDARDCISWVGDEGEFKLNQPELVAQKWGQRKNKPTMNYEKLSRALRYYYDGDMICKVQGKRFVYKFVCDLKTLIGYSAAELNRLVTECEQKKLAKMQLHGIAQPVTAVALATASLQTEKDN
In outline: as §1

Assay [3] concerns the target T3, ERG (Homo sapiens, UniProt P11308 1-479).
T3 sequence: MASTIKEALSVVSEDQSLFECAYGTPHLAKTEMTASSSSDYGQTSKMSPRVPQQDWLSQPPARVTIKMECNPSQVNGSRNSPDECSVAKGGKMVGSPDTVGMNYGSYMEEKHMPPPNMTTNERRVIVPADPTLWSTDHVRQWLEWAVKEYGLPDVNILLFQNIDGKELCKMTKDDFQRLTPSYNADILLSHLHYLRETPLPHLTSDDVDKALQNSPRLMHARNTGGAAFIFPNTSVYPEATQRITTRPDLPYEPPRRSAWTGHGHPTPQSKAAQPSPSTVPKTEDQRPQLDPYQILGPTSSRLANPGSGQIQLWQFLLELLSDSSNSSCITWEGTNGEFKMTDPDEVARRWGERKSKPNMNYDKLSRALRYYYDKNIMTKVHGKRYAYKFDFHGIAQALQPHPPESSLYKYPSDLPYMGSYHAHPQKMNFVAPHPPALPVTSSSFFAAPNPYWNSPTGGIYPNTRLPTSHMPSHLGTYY
The procedure, abridged: as §1

Assay [4] has as its target SPIB (Homo sapiens, UniProt Q01892 1-262). The procedure, abridged: as §1
The target of assay [5] is T4, ELK3 (Homo sapiens, UniProt P41970 1-407).
T4 sequence: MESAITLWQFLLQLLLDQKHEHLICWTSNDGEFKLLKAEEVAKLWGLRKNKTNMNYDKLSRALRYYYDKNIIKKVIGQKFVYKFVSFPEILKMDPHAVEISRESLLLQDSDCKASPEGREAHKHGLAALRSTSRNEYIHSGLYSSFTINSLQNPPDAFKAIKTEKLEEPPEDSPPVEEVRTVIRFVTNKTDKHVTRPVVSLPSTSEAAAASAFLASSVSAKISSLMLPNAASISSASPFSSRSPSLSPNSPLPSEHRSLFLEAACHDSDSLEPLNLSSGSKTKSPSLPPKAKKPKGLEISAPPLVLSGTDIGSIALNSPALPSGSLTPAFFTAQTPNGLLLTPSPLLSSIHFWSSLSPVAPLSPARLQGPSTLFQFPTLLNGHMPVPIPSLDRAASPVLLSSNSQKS
In outline:
as §1

The target of assay [6] is ETV5 (Homo sapiens, UniProt P41161 1-510). The procedure, abridged: as §1
Sequence of ETV5 (P41161 whole entry): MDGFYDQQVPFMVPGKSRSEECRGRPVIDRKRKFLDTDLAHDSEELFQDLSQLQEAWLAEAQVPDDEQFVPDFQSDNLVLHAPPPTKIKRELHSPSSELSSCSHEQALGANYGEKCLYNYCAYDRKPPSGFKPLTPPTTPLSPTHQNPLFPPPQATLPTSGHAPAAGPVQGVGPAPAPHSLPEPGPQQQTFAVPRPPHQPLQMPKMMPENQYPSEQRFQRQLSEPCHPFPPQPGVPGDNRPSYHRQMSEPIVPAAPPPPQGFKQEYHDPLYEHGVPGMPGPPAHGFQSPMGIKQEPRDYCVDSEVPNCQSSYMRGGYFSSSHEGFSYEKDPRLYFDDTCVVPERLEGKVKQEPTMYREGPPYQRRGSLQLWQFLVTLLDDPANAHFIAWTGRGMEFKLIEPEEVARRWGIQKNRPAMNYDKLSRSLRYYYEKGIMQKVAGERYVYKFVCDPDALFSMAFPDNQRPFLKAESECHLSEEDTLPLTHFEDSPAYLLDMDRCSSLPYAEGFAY
Assay [7] addresses T5, SPIC (Homo sapiens, UniProt Q8N5J4 1-248).
T5 sequence: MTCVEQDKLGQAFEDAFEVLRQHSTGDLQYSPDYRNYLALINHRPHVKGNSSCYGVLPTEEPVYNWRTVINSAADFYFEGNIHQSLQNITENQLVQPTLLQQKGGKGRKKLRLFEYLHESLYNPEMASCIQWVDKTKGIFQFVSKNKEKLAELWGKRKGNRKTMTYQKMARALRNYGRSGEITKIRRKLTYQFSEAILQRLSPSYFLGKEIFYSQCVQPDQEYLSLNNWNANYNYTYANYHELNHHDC
The procedure, abridged: as §1

The target of assay [8] is T6, ELK4 (Homo sapiens, UniProt P28324-2 1-405).
T6 sequence: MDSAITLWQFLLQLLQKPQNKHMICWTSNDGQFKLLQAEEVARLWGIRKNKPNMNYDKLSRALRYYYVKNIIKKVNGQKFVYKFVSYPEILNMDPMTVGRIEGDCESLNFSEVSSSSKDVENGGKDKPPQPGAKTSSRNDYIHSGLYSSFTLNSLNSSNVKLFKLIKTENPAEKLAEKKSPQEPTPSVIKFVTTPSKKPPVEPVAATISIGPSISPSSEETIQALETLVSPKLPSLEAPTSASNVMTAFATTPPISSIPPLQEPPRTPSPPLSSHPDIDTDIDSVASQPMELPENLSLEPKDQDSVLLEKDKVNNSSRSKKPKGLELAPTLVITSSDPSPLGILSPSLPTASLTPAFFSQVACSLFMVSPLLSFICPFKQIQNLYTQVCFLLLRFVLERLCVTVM
In outline: as §1

For assay [9], the target named is ETV1 (Homo sapiens, UniProt P50549 1-477). The procedure, abridged:
as §1

Assay [10] has as its target T7, ERF (Homo sapiens, UniProt P50548 1-548).
T7 sequence: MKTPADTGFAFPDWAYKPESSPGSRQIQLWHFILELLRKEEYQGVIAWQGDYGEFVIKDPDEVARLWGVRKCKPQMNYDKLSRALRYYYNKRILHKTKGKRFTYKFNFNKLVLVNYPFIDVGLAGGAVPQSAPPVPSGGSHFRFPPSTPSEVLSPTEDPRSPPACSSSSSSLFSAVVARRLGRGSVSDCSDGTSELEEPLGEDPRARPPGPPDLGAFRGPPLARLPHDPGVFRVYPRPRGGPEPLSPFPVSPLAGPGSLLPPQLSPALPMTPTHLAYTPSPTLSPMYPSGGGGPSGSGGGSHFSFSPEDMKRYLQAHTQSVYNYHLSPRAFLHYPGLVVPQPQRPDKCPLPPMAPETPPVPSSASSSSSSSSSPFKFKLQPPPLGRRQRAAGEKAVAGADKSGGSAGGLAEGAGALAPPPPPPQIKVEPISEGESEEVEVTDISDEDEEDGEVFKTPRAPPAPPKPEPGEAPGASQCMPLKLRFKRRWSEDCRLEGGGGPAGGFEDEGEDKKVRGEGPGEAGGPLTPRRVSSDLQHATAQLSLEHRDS
In outline: as §1

In assay [11] the target is T8, ETS2 (Homo sapiens, UniProt P15036 1-469).
T8 sequence: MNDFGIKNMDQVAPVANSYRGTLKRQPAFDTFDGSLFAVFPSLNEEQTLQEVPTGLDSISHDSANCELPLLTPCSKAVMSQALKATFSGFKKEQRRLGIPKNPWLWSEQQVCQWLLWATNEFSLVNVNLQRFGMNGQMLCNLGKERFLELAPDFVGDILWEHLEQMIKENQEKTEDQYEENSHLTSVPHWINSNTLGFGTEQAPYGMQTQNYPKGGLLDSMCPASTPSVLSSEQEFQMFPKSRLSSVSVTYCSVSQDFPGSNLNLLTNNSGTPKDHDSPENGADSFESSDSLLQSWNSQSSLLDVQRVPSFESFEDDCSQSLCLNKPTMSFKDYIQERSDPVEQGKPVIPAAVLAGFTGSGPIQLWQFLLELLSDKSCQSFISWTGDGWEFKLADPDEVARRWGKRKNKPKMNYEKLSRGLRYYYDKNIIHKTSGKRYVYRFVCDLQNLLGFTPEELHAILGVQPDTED
In outline: as §1

The target of assay [12] is T9, SPDEF (Homo sapiens, UniProt O95238 1-335).
T9 sequence: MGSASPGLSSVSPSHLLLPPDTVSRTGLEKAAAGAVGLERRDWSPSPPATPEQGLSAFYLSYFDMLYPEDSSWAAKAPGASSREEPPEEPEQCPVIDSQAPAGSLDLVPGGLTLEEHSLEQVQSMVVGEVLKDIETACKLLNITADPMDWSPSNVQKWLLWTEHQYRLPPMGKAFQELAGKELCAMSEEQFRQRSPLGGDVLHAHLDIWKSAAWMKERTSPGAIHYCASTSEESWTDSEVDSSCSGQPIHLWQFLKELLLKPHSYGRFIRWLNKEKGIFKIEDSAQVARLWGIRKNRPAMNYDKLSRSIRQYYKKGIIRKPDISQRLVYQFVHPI
The procedure, abridged:
as §1

Assay [13] addresses T10, ETV7 (Homo sapiens, UniProt Q9Y603 1-341).
T10 sequence: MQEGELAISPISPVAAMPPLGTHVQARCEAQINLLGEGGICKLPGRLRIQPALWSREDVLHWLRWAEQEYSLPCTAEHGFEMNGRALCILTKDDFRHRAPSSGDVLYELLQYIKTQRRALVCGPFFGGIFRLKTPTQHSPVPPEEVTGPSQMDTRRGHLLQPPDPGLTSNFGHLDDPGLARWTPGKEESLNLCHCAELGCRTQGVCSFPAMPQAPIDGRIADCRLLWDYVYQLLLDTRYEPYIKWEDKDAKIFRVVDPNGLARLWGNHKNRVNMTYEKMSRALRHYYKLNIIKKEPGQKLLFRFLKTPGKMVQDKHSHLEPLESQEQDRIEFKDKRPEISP
The procedure, abridged: as §1

Assay [14] concerns the target T11, ETV3 (Homo sapiens, UniProt P41162-2 1-143).
T11 sequence: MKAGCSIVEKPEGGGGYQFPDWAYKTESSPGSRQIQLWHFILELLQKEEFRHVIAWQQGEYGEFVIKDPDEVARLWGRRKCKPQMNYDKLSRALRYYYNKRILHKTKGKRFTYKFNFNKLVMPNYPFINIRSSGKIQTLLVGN
The procedure, abridged: as §1

Assay [15] addresses ETV6 (Homo sapiens, UniProt P41212 1-452). The procedure, abridged:
as §1

The target of assay [16] is ELF1 (Homo sapiens, UniProt P32519 1-619). The procedure, abridged:
as §1

Assay [17] concerns the target T12, ELF3 (Homo sapiens, UniProt P78545 1-371).
T12 sequence: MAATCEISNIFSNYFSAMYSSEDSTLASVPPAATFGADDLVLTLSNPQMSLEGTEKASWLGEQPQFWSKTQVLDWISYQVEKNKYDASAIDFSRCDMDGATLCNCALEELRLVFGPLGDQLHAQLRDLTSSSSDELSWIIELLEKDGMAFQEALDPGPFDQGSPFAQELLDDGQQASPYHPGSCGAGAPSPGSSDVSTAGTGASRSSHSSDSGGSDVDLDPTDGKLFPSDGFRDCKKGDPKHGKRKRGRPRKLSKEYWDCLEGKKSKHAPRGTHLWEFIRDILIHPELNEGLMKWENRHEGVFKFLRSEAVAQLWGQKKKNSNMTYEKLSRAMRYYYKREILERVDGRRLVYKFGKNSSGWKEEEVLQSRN
In outline:
as §1

In assay [18] the target is ELF4 (Homo sapiens, UniProt Q99607 1-663). In outline: as §1
Sequence of ELF4 (Q99607 whole entry): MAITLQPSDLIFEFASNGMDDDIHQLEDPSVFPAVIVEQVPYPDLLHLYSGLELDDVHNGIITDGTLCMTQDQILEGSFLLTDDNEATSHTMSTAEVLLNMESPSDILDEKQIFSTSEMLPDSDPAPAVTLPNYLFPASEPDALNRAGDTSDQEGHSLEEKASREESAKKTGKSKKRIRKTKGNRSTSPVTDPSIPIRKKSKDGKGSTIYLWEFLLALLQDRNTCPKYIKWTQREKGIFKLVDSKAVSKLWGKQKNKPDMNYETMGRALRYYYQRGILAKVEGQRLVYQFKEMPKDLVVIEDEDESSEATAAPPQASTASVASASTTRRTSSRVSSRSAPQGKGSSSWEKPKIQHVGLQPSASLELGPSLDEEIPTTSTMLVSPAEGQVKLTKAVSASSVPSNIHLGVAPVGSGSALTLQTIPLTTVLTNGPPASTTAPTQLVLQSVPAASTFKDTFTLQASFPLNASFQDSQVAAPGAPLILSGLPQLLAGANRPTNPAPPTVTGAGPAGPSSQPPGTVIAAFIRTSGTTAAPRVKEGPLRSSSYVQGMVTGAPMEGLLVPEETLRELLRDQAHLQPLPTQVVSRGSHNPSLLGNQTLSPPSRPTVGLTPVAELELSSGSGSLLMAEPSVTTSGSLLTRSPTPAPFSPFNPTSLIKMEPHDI

The record followed here is paper PMC7862700, “An all-to-all approach to the identification of sequence-specific readers for epigenetic DNA modifications on cytosine”.

Sequence of ETV6 (P41212 whole entry): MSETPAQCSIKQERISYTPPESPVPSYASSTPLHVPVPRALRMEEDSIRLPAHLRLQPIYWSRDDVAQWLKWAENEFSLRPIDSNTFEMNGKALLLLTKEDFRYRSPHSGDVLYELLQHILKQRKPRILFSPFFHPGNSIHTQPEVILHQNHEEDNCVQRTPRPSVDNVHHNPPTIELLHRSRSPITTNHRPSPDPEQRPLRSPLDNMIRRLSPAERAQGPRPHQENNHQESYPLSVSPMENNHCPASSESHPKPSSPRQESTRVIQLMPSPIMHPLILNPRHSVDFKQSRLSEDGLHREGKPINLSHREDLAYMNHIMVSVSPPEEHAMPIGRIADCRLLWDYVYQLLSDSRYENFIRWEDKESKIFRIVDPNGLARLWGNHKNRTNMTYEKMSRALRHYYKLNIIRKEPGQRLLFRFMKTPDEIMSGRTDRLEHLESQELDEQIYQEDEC
Sequence of ETV1 (P50549 whole entry): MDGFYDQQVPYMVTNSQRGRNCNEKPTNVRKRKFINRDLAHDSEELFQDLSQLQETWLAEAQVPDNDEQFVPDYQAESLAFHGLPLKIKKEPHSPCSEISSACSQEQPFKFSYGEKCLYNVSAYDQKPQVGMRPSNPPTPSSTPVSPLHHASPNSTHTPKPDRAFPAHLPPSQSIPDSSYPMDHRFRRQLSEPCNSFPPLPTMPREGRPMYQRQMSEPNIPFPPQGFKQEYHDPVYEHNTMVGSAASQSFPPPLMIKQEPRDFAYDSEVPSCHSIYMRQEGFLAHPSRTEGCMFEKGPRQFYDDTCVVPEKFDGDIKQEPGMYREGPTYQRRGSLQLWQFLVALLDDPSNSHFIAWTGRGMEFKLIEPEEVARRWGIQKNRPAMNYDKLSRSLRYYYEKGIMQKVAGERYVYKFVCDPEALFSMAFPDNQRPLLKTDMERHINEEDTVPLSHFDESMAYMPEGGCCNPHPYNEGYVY
Sequence of ELF1 (P32519 whole entry): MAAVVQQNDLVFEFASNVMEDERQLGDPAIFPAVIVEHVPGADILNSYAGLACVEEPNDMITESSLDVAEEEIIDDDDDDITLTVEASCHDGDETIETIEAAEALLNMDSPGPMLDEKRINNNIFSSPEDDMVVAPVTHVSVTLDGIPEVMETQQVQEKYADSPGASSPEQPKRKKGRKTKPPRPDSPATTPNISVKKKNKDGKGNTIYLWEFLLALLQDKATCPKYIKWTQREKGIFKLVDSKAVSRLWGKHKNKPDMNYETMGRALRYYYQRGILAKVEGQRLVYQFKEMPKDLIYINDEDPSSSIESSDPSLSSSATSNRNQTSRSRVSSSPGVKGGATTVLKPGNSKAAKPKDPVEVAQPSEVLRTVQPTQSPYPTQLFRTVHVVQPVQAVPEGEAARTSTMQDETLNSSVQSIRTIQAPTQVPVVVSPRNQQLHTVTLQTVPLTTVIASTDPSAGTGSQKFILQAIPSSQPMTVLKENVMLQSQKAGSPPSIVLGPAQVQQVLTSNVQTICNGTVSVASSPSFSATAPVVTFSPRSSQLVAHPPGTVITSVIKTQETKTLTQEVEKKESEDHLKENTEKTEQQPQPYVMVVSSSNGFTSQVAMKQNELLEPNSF
Sequence of SPIB (Q01892 whole entry): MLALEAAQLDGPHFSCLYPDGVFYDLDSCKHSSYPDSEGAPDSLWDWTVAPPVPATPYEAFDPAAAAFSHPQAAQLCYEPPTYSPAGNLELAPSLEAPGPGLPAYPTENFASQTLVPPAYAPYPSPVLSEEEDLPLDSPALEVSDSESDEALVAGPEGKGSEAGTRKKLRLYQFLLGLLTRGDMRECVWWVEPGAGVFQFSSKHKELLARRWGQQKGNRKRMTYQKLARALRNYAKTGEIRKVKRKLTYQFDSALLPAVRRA

With AGCGTC, the binding signal in assay [1] is 1.05 fold enrichment (6-mer frequency, TF over GST control); in [2] it was 1.07 fold enrichment (6-mer frequency, TF over GST control); in assay [3] it was 1.1 fold enrichment (6-mer frequency, TF over GST control); in assay [4] it was 1.04 fold enrichment (6-mer frequency, TF over GST control); in assay [5], 1.05 fold enrichment (6-mer frequency, TF over GST control); in assay [6], 1.04 fold enrichment (6-mer frequency, TF over GST control). In addition, the binding signal is 1.11 fold enrichment (6-mer frequency, TF over GST control) in assay [7]; 1.01 fold enrichment (6-mer frequency, TF over GST control) in assay [8]; 1.04 fold enrichment (6-mer frequency, TF over GST control) in [9]; 1.07 fold enrichment (6-mer frequency, TF over GST control) in assay [10]; 1.02 fold enrichment (6-mer frequency, TF over GST control) in assay [11]; 1.08 fold enrichment (6-mer frequency, TF over GST control) in assay [12]. The binding signal in [13] is 1.06 fold enrichment (6-mer frequency, TF over GST control); in assay [14] it was 1.01 fold enrichment (6-mer frequency, TF over GST control); in assay [15], 1.02 fold enrichment (6-mer frequency, TF over GST control).

As for AACTGT, the binding signal in assay [2] is 1.01 fold enrichment (6-mer frequency, TF over GST control); in assay [16] it was 1.02 fold enrichment (6-mer frequency, TF over GST control); in assay [5] it was 1.06 fold enrichment (6-mer frequency, TF over GST control); in [6], 1 fold enrichment (6-mer frequency, TF over GST control); in [17] it was 1.09 fold enrichment (6-mer frequency, TF over GST control); in assay [15] it was 1.04 fold enrichment (6-mer frequency, TF over GST control).

In the case of TAGGCC, the binding signal in [2] was 1.02 fold enrichment (6-mer frequency, TF over GST control); in assay [6], 1.05 fold enrichment (6-mer frequency, TF over GST control); in assay [18], 1.01 fold enrichment (6-mer frequency, TF over GST control); in assay [13], 1.03 fold enrichment (6-mer frequency, TF over GST control).
